Bioassay records as filed in PubChem BioAssay.
Sm TGR block: blocks Schistosoma mansoni thioredoxin glutathione reductase; Q962Y6; Potency, µM (highest dose often 114 µM), without a hit: at the highest dose activity change, negative = inhibition, actives largely listed as inhibitors; AID 485364; purified TGR, DTNB reduction, TNB absorbance 405 nm; hit rate 3% among 360,000; further: potency means the concentration at half of the fitted maximal effect; on the % scale 0 is the no-effect control and ±100 the full control effect; nearly all actives have a fitted effect of over 60% in size
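First, TGR (20 nM dispensed) and NADPH were mixed with compound. Second, a 15 min room-temperature incubation followed. Third, further NADPH and then DTNB were added to start the reaction. Finally, TNB absorbance was monitored kinetically.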
HCMV inh: blocks human cytomegalovirus replication. activity change, negative = inhibition, % at 57.5 µM. HFF cells, HCMV-luciferase reporter, 72 h; stronger effect = lower value. AID 1259415. hit rate 4.5% among 410,000; in the data active means activity change below about -60%; inconclusive means no clear call, values can overlap the other calls; inactive means above about -39%; further: on the % scale 0 is the no-effect control and ±100 the full control effect
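Human foreskin fibroblasts infected with luciferase-reporter HCMV at MOI 1 PFU/cell, compounds at two doses. Luciferase measured 72 h post infection; normalized to buffer-only basal and Salinomycin (10uM) controls.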
HCV inhibitor: HCV inhibition. Huh7.5.1 HCVcc-Cre infection, luciferase reporter, 44 h. Potency, µM (highest dose often 41.8 µM), for inactives: at the highest dose activity change, negative = inhibition, actives largely listed as inhibitors. hit rate 3.4% among 340,000; further: potency means the concentration at half of the fitted maximal effect; on the % scale 0 is the no-effect control and ±100 the full control effect
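Whole-lifecycle infectious HCVcc-Cre system; cells 1,000/well, compound then virus (~0.5 moi) added 4 h after plating, 44 h culture. Luciferase read 15 sec following 15 min substrate incubation, room temp.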
Pf growth 48h: P. falciparum growth inhibition at 48 hours (one generation) | hit rate 5.9% among 310,000 | Potency, µM (titrated, usually from 28.7 µM), without a hit: at the top dose activity change, negative = inhibition, hits mostly inhibitors | P. falciparum luciferase growth in erythrocytes, 48 h | AID 504832; further: potency means the concentration at half of the fitted maximal effect; on the % scale 0 is the no-effect control and ±100 the full control effect
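Compounds are pin-transferred into medium, infected erythrocytes (2% hematocrit, 0.1% parasitemia final) are added, and plates sit one parasite generation at 37 C in 5% CO2. Detection reagent is then added and luminescence measured.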
Pf growth 96h: P. falciparum growth inhibition at 96 hour, primary screen for plastid delayed-death inhibitors; Potency, µM (titrated, usually from 28.7 µM), for the others: at the highest dose activity change, negative = inhibition, hits mostly inhibitors; P. falciparum luciferase reporter growth, 96 h; AID 504834; hit rate 6.9% among 320,000; further: potency means the concentration at half of the fitted maximal effect; on the % scale 0 is the no-effect control and ±100 the full control effect
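96 h incubation, 37 C, 5% CO2, of luciferase-reporter P. falciparum-infected RBCs (2% hematocrit, 0.05% parasitemia final) with test compounds; endpoint luminescence.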
SARS PLpro yeast: inhibitors of SARS-CoV papain-like protease in yeast; S. cerevisiae expressing SARS-CoV PLpro, growth rescue; Potency, µM (doses to about 32.9 µM), without a hit: at the top dose activity, positive = growth rescue, most hits filed as activators; hit rate 0.19% among 330,000; AID 485353; calls by dose curve; further: potency means the concentration at half of the fitted maximal effect; 0% is about no effect; nearly all actives have a fitted effect of over 55% in size
Numbers without * were called inactive; ? = inconclusive; . = no result given; + = active, no number; [ ] = remark or other dose. Rows were chosen to be rich in hits. Some 15% of all compounds tested hit in one or more screens of this group. Unless noted, the call rests on the fitted dose curve; in most records, active means well fitted curve in the direction sought with a large enough effect; inconclusive means small, poorly fitted or top-dose-only effect, or another doubt; inactive means no such curve, though single readings can be large; an effect the other way counts as inactive or inconclusive.

SMILES | Sm TGR block | HCMV inh | HCV inhibitor | Pf growth 48h | Pf growth 96h | SARS PLpro yeast
CCOc1ccc(-c2nnc(SCC(=O)O)n2Cc2ccccc2)cc1 | 1% | -23 | 14% | 20% | 0.93µM* | 3%
CN1CCc2nc(SCC(=O)Nc3ccc(F)cc3)c(C#N)cc2C1 | 28µM* | . | -18% | 29% | 4% | -5%
CC(=O)c1c(C)[nH]c(C(=O)COc2cc(C)cc(C)c2)c1C | -14% | -62* | ? | 24% | 69% | -6%
O=C(O)/C=C\C(=O)Nc1ccccc1C#Cc1ccccc1 | 40µM* | -13 | 11µM* | 127% | 89% | -30%
Cc1ccc(NC2CCCN(C(=O)c3ccc4[nH]ccc4c3)C2)cc1C (configuration not stated) | -3% | 7 | 11% | ? | 13µM* | 2%
CCCCN(Cc1ccco1)S(=O)(=O)c1ccc(-c2ccc(=O)[nH]n2)s1 | 25µM* | ? | -2% | -4% | 15µM* | -5%
Cc1c(C(=O)N/N=C/c2ccc(O)cc2)sc(=S)n1C | -5% | ? | 24% | 51% | 29% | -11%
COc1ccc(N2C(=O)CC(Nc3cccc([N+](=O)[O-])c3)C2=O)cc1 (configuration not stated) | ? | -4 | -2% | 0% | 34% | 0%
COc1ccc(COC(=O)c2ccc(Br)c(S(=O)(=O)N3CCOCC3)c2)cc1F | -3% | -20 | ? | 3.3µM* | ? | -13%
CCOC(=O)c1nn(-c2ccc(Br)cc2)cc1C(=O)c1cccc2ccccc12 | -19% | -26 | -27% | 57% | 48% | 5%
O=C(N/N=C/c1cc(Br)c(O)c(Br)c1)c1cccnc1 | 89µM* | -1 | 26% | 29% | 19% | 1%
O=C(CSc1nc(Cc2ccccc2)nc2ccccc12)c1ccc2c(c1)OCCO2 | -9% | ? | ? | 9.3µM* | ? | 2%
CCOc1cccc2sc(N(Cc3cccnc3)C(=O)C3CCCCC3)nc12 | 10% | + | . | . | . | .
O=C(/C=C/c1ccco1)c1ccc(NC(=O)C23CC4CC(CC(C4)C2)C3)cc1 | 10µM* | -37 | -23% | ? | ? | -16%
CC(C)(C)NC(=O)N1CCN(c2nc3ccc(Cl)cc3s2)CC1 | 3% | . | 13µM* | 5%[0.00184 µM] | 39% | 0%
Cc1nc(C)c(C(=O)OCC(=O)NCc2ccccc2)s1 | -8% | -5 | 7% | 3% | 14% | 0%
CCOC(=O)[C@]12CCCC=C1N(Cc1cccc3ccccc13)C(=O)[C@H](CC(=O)N1CCN(C(=O)c3ccco3)CC1)C2 | . | -5 | . | . | . | .
Nc1o[nH]c(=O)c1C1CCCCC1 | . | -9 | 9% | . | . | .
N#Cc1c(-c2ccccc2)nc(SCC(=O)Nc2ccc(OC(F)(F)Cl)cc2)[nH]c1=O | -28% | -2 | 7% | -17% | 3.7µM* | 3%
CCN(CC)S(=O)(=O)c1cccc(C(=O)Nc2cc(C)on2)c1 | -6% | 45 | -15% | ? | ? | -5%
COc1ccccc1-c1nn(-c2ccccc2)cc1C(=O)N1CCN(C(=O)c2ccco2)CC1 | 0% | -6 | -1% | ? | -28% | 1%
CCOC(=O)C1CCCN(C(=O)c2cn(C)c3ccc(S(=O)(=O)N4CCCC4)cc3c2=O)C1 (configuration not stated) | 5% | 1 | ? | -21% | -24% | 5%
Cc1ccc(C)c(OCC(O)CN2CCCCC2C)c1 (configuration not stated) | -8% | -5 | ? | ? | 10µM* | 0%
COc1cccc(CN2CCN(CCCc3ccccc3)C(CCO)C2)c1O (configuration not stated) | -22% | 35 | -1% | -25% | 7.4µM* | 2%
Cc1ccc(CCNC(=O)c2cnc3c(C)cccn3c2=O)cc1 | 0% | 28 | . | . | . | .
SMILES | Sm TGR block | HCMV inh | HCV inhibitor | Pf growth 48h | Pf growth 96h | SARS PLpro yeast
Cc1ccc2[nH]c(CSc3nnc(NC(=O)COc4ccc(F)cc4)s3)cc(=O)c2c1 | 0% | -22 | . | . | . | .
CC1(C)Cc2c(C#N)c(N3CCN(C(=O)c4ccco4)CC3)nc(-c3ccco3)c2CS1 | 2.8µM* | 18 | 8.9µM* | 4.7µM* | ? | 22%
COc1ccc(CN2C(=O)c3ccccc3C2C(=O)NCCc2ccccc2)c(OC)c1 (configuration not stated) | 0% | -32 | -7% | ? | 8.3µM* | 5%
COc1cc(-c2n[nH]c3ccnc(-c4cccc(C(F)(F)F)c4)c23)cc(OC)c1OC | . | -14 | . | . | . | .
Cc1ccc(NC(=O)Cc2ccc3c(c2)OCCO3)cc1S(=O)(=O)N1CCCCC1 | -11% | -35 | -27% | 171% | 5.2µM* | 0%
O=C(CN(C(=O)CNC(=O)c1ccco1)c1ccc2c(c1)OCO2)NC1CCCCC1 | 4% | 18 | -1% | -28% | 0% | 2%
CC1CCCC(C)N1/N=C/c1ccc(O)cc1 (configuration not stated) | -13% | 20 | 13% | -26% | 2% | 1%
COc1cc([N+](=O)[O-])cc(/C=N/NC(=O)CSc2ccccn2)c1O | -12% | 0 | 25% | 11% | 20% | 5%
CC(C)c1ccc(S(=O)(=O)/N=C2\C=C(NS(=O)(=O)c3ccccc3)C(=O)c3ccccc32)cc1 | ? | -31 | -13% | -30% | 4% | -10%
COc1ccc(-c2noc(C3CCCN(C(=O)c4ccc(C)cc4)C3)n2)cc1 (configuration not stated) | 6% | ? | 13µM* | 114% | -18% | 2%
CC(C)c1ccc(C(C)NC(=S)NC2CCCCC2)cc1 (configuration not stated) | 7% | -89* | 11µM* | 12µM* | 4% | -5%
CC(=O)N1CCn2c3c(c(=O)c4cc(C)ccc42)CCC31 (configuration not stated) | 20µM* | -9 | -5% | ? | . | 7%
COc1cccc(C(C(=O)Nc2ccc(F)cc2)N(C(=O)Cn2nnc3ccccc32)C2CC2)c1 (configuration not stated) | 12% | -28 | -1% | ? | 10µM* | 1%
CC(C)c1ccc(OCc2cc(=O)n3c(-c4ccccc4)csc3n2)cc1 | -3% | -19 | . | . | . | .
Cc1cc(/C([O-])=C(/C(=S)Nc2ccc(F)cc2)[n+]2ccccc2)c(C)n1-c1ccc(F)cc1 | 0% | 13 | 14µM* | 19% | ? | 0%
CC(Sc1nnnn1C)C(=O)Nc1ccccc1-c1ccccc1 (configuration not stated) | -18% | ? | 5% | 10% | -70% | -2%
CC(C)(C)c1ccc(-c2nc(S(=O)(=O)c3ccccc3)c(N3CCOCC3)o2)cc1 | 5% | 38 | . | . | . | .
